Only some compounds are listed: those with a hit (about 2.4% of all), similar ones and a draw of the others.
D2 PAM-1 = positive allosteric modulators of human D2 dopamine receptor | P14416 | DiscoveRx D2 beta-arrestin cells, luminescence, 90 min; 100% = 57 uM dopamine signal | potentiation, % (concentration not given with the values) | actives 0.23% (n = 360,000) | AID 624464; in the data active means potentiation above about 50%; inconclusive means mostly about 30% to 49%
Target sequence (P14416 whole entry, looked up): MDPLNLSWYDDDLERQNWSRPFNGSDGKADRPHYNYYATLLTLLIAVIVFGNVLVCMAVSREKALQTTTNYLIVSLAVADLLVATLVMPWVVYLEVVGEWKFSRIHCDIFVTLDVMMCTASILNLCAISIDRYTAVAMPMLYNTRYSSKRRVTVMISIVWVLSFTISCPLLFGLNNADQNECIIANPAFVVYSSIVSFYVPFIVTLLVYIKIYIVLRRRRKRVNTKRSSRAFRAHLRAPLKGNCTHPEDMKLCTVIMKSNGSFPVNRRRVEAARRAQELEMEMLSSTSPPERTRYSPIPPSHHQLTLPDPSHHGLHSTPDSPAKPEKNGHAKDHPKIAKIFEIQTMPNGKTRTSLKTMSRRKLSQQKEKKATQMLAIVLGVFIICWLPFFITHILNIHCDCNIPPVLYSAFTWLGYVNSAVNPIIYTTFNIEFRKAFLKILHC
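D2 cells co-treated with compound plus 50 nM dopamine (EC20) for 90 min at 37 deg C to detect potentiation. Beta-arrestin recruitment was read as enzyme-fragment luminescence after 1 h at ambient temperature. Full response was set by 57 uM dopamine.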
D2 ag-1 = agonists of human D2 dopamine receptor; activation, % at 2 µM; P14416; actives 0.53% (n = 340,000); HEK293 T-REx D2 cells, calcium flux agonist mode;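 active means activation over 3 SD above normal in the single-dose calcium agonist read, cut at about 30% in these data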
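HEK293 Trex D2 cells, tetracycline-induced, o/n 30 C 5% CO2; no-wash Ca dye, RT 30–90 min; 10-cycle baseline, 23 nl cpd added, kinetic Ca read 180 s; agonist hits = positive Ca response.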
D2 PAM-2 = D2 dopamine receptor (human) potentiation; P14416; HEK293 T-REx D2, calcium flux, EC20 dopamine potentiation; potentiation, % at 10 µM; actives 0.34% (n = 340,000); AID 485347;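 active means potentiation over 3 SD above the plate norm, cut at about 30% in these data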
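Using a no-wash calcium dye in inducible, force-coupled HEK293 Trex cells expressing D2, we tracked fluorescence each second for 180 s after compound, then for 180 s after EC20 dopamine to detect augmented signalling.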
D2 antagonist = antagonists of human D2 dopamine receptor. HEK293 TREx D2 cells, calcium flux, dopamine EC80. inhibition, % at 10 µM. P14416. actives 2% (n = 340,000); in the data active means inhibition above about 30%; inactive means below that, where a call was filed
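HEK293 T-REx D2 cells, tet-induced, calcium dye no-wash. Cpd pintool add, 180 s kinetic, then EC80 DA, 180 s kinetic. Ca flux read.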
D2 ag-2 = human D2 receptor agonism in beta-arrestin assay. DiscoveRx PathHunter D2 beta-arrestin, luminescence, 90 min; 100% = 57 uM dopamine signal. activation, % (test concentration not listed). actives 0.084% (n = 360,000). AID 624465; in the data active means activation above about 40%; inconclusive means between about 15% and that limit
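DiscoveRx PathHunter D2 beta-arrestin cells (2,100/well) attached overnight, then compound-stimulated 90 min at 37 C in HBSS/10 mM HEPES/0.1% Tween-20 buffer; beta-galactosidase complementation read by luminescence after 1 h at ambient temperature. Dopamine 57 uM final (EC100) as control.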
Each line names hits and unclear results; the compound was inactive in the other large screens; ! = repeats disagree.

COc1cc(CC(=O)OCC(=O)NC(C)c2ccccc2)cc(OC)c1OC (configuration not stated)	none (no result: D2 ag-1, D2 PAM-2, D2 antagonist)
Nc1ccc(O)cc1C(=O)OCC(=O)c1ccc(C2CCCCC2)cc1	D2 PAM-1 77
Nc1c(C(=O)c2ccc(Br)s2)oc2ccccc12	D2 antagonist 44.8
CCOc1ccc(C2/C(=C(/O)c3ccc(Cl)cc3)C(=O)C(=O)N2CCCN(C)C)cc1OC (configuration not stated)	D2 antagonist 45.2 (no result: D2 PAM-1, D2 ag-2)
Cc1ccccc1C(=O)Nc1cc(S(=O)(=O)N2CCOCC2)ccc1N1CCN(C)CC1	none
COc1ccc([N+](=O)[O-])cc1NC(=O)Cn1ccsc1=N	D2 antagonist 30.8
Cc1cccc(-c2nc(CS(=O)CC(=O)NC3CCCC(C)C3C)c(C)o2)c1 (configuration not stated)	none
Cc1cc(O)ccc1N/C=C1\CCCC1=O	D2 PAM-1 63.5
COC(=O)c1cc(=O)nc(NN=Cc2ccco2)s1	none (no result: D2 ag-1, D2 PAM-2, D2 antagonist)
O=C(Cn1nc(-c2ccccc2)c2c(c1=O)CCCC2)Nc1ccc(F)c(Cl)c1	none (no result: D2 PAM-1, D2 antagonist, D2 ag-2)
O=C1C=C(c2cccc3c2sc2ccccc23)C[C@@H](c2ccc(Cl)cc2)C1	D2 PAM-2 33
CC(=O)c1ccc(N2CCN(C(=O)C3CCCN(S(=O)(=O)c4ccc(Br)s4)C3)CC2)cc1 (configuration not stated)	none (no result: D2 PAM-1, D2 antagonist, D2 ag-2)
S=C(NCCN1CCOCC1)Nc1ccc(Cl)cc1	none
Cc1ccc(/C=C/c2onc(C)c2S(=O)(=O)N2CCC(C(=O)N3CCCCC3)CC2)cc1	D2 antagonist 34
O=C(O)c1ccccc1C(=O)NC1Cc2ccccc2C1	D2 ag-1 35
N/C(=N\OC(=O)c1cnn(-c2ccccc2)c1C(F)(F)F)c1ccc(C(F)(F)F)cc1	D2 PAM-1 inconclusive, D2 ag-2 inconclusive
COc1cc2c(cc1OC)-c1n[nH]c(=S)n1C(C)(C)C2	D2 PAM-2 35.0
Cc1cccc(N2CCN(Cc3ccoc3)CC2)c1C	D2 antagonist 67.0
CC1(C)CSC(=NCc2ccccc2)N1C(=O)c1cccc([N+](=O)[O-])c1	D2 ag-1 83, D2 antagonist 54
CN1/C(=C\C=C2/SC(=S)N(CC(=O)O)C2=O)C(C)(C)c2ccccc21	D2 ag-1 97
COc1ccc(OC)c(S(=O)(=O)N2c3ccccc3CC2C)c1 (configuration not stated)	D2 antagonist 33
S=C(Nc1ccc2c(c1)OCO2)NC1CCN(Cc2ccccc2)CC1	D2 antagonist 59
CN(C)C(=O)c1cc(C(=O)c2ccc(C(F)(F)F)cc2)c[nH]1	none
Cc1cccc(-n2c(SCC(=O)N3CCN(c4ccccn4)CC3)nnc2N2CCOCC2)c1	none
CN(Cc1ccccc1)C(=C(Cl)Cl)/C(=C1/NCCN1C)[N+](=O)[O-]	none
Cc1nnc(N/N=C/c2cccc(C(F)(F)F)c2)n1N	none
CC(C)N(Cc1cc2ccccc2[nH]c1=O)C(=O)c1cccc([N+](=O)[O-])c1	none
Cc1ccc2nc(Nc3ccccc3)c(C=O)c(=O)n2c1	D2 PAM-2 36.8
CC(=O)N(c1ccc2oc(=O)sc2c1)S(=O)(=O)c1ccccc1	D2 PAM-1 inconclusive
O=c1c2ccccc2nnn1CSc1ccc2c(c1)OCCO2	D2 PAM-2 43.4
COc1cc(CNC(=O)CSCc2nc3cccnc3n2C2CCCCC2)cc(OC)c1OC	none (no result: D2 PAM-1, D2 antagonist, D2 ag-2)
CCOCC(=O)Nc1nnc(COC)s1	D2 antagonist 31
NC(=O)C1CC2(C1)CC(C(N)=O)C2 (configuration not stated)	none (no result: D2 ag-1, D2 PAM-2, D2 antagonist)
CCCC(=O)Nc1ccc(C(=O)COC(=O)c2cc(C)oc2C)cc1	D2 antagonist 34.8
CN(C)/C=C1/C=C(C=O)OC1=O	none
Cc1ccc(-c2nnc(NC(=O)Cc3ccc(F)cc3)o2)c(C)c1	D2 antagonist 67
CC1CC(C)(C)NC(=S)N1CC(=O)N1CCN(Cc2ccccc2)CC1 (configuration not stated)	none
Cc1noc(C)c1S(=O)(=O)NCCc1csc2nc(-c3ccc(F)cc3)nn12	none (no result: D2 PAM-1, D2 antagonist, D2 ag-2)
Brc1cccc(-c2nc(-c3ccncc3)no2)c1	D2 antagonist 40.9
COC(=O)CCC(=O)N1CCCC(C(=O)c2cc(F)ccc2F)C1 (configuration not stated)	none
CCCn1c(N)c(Sc2ccccc2)c(=O)n(CCC)c1=O	D2 antagonist 49
COc1ccc(NC(=O)NCCN2CCN(c3cccc(Cl)c3)CC2)cc1	D2 antagonist 36
Cc1ccc(S(=O)(=O)N2CCCCC2)cc1NC(=O)COC(=O)c1c(F)cccc1F	D2 PAM-2 31
Cc1nc2ccc(NC(=O)c3cc([N+](=O)[O-])cc([N+](=O)[O-])c3Cl)cc2s1	D2 PAM-1 63
Cn1cc(Cl)c(C(=O)NNC(=S)NCc2ccco2)n1	none
CCOC(=O)c1ccc(CN(Cc2ccccc2)S(=O)(=O)c2ccc(C)cc2)cc1	none (no result: D2 PAM-1, D2 antagonist, D2 ag-2)
Cc1oc2c(c(C)cc3oc(=O)c(CC(=O)NCCc4ccc(Cl)cc4)c(C)c32)c1C	none (no result: D2 PAM-1, D2 antagonist, D2 ag-2)
CCc1cc(C(=O)N2CCN(S(=O)(=O)c3ccc(Cl)cc3)CC2)sc1C	D2 antagonist 39
Cc1ccc(S(=O)(=O)N(C)/N=C/c2ccc(C(=O)O)cc2)cc1	D2 antagonist 30
O=C(NCCCN1CCCCC1)c1ccc2c(c1)NC(=O)C(N1CCCCC1)S2 (configuration not stated)	D2 antagonist 46.9
CCSC1=N/C(=C\c2ccc(OC)cc2)C(=O)N1	none
CCCCN1CCc2c1nc1ccc(Br)cc1c2N	D2 antagonist 68
Cc1cccc(CNC(=O)C2CCC(=O)N(C3CC3)C2)c1 (configuration not stated)	D2 PAM-2 52
CCOC(=O)c1nn(-c2ccc(C)cc2)c(=O)cc1OCC(=O)Nc1ccc(OC)cc1	none
Cc1ccc(N2CC(NC(=O)C(=O)c3c[nH]c4ccccc34)CC2=O)cc1 (configuration not stated)	none (no result: D2 PAM-1, D2 antagonist, D2 ag-2)
CN(C)CCN(Cc1cc2cc3c(cc2[nH]c1=O)OCCO3)C(=S)NCC1CCCO1 (configuration not stated)	D2 antagonist 41
CCOc1ccc(S(=O)(=O)N2CCCC(C(=O)N3CCCC3)C2)cc1 (configuration not stated)	none
NC(=O)C1CCN(S(=O)(=O)c2cc3c4c(c2)CCN4C(=O)CC3)CC1	D2 antagonist 30.3
Nc1cc(OCc2ccccc2)ccc1OCc1ccccc1	none (no result: D2 ag-1, D2 PAM-2, D2 antagonist)
Cn1c(CN2CCN(CC#N)CC2)c(C#N)c2ccccc21	none

Source: PubChem (National Center for Advancing Translational Sciences (NCATS))
